HT1080 IDH1KD tx = kills HT-1080 cells with IDH1 knockdown; HT-1080 IDH1 knockdown viability, ATP luminescence, 48 h; Potency, µM (top dose mostly 46.1 µM), for the others: at the highest dose activity, negative = toxicity, most hits filed as cytotoxic; 360,000 tested, 2% active; AID 686971;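 further: 0% = DMSO wells and -100% = cell-free medium wells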
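IDH1KD HT-1080 cells, 750/well, RPMI + 5% FBS; compound pinned after 2 h settling; 48 h, 37 °C; CellTiter-Glo luminescence; % activity normalised to DMSO and no-cell wells; curves fitted, classed by r2 and efficacy.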
SW480 rerep = DNA re-replication induction in SW480 cells; SW480 DNA re-replication, Hoechst DNA content imaging, 48 h; Potency, µM (doses to about 46.1 µM), for the others: at the highest dose re-replication activation, hits mostly activators; 340,000 tested, 1.8% active; AID 624297; further: % of control where 0% means no effect; nearly all actives have a fitted effect of over 55% in size
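Per well, 250 cells were exposed to pinned compound for 48 hr. Nuclear DNA was visualised with Hoechst (40 min, 37 C) and total object intensity recorded by fluorescence scanning.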
HT1080NT lethal = kills 2HG-producing HT-1080-NT fibrosarcoma cells; HT-1080-NT fibrosarcoma viability, CellTiter-Glo ATP luminescence, 48 h; Potency, µM (series often up to 46.1 µM), without a hit: at the top dose activity, negative = less viability, usual class: cytotoxic; 360,000 tested, 1.6% active; AID 686970;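 further: NT is the 2HG producing partner of a matched IDH1 knockdown line; 0% = DMSO-treated cells and -100% = media-only wells without cells; nearly all actives have a fitted effect of over 55% in size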
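Viability of the 2HG-overproducing fibrosarcoma line after 48 hours of compound exposure at 37 degrees C was determined by luminescence with CellTiter-Glo, and concentration-effect curves were then fitted and categorized.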
KB-V1 MDR tox = KB-V1 MDR subline cytotoxicity. Potency, µM (titrated, usually from 46.1 µM), actives largely listed as cytotoxic. AID 1347076. 400,000 tested, 3.4% active. KB-V1 MDR cells viability, CellTiter-Glo, 72 h; further: on the % scale 0 is the no-effect control and ±100 the full control effect; nearly all actives have a fitted effect of over 60% in size
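qHTS viability screen in drug-selected KB-V1 MDR cells: 72 h compound treatment at 37 degrees C, ATP luminescence end point.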
MCF10A rereplic = inducers of DNA re-replication in MCF 10A breast cells. MCF 10A DNA re-replication, Hoechst nuclear intensity, 48 h. Potency, µM (top dose mostly 46.1 µM), inactives show at the highest dose activity, positive = re-replication, hits mostly activators. 350,000 tested, 2.9% active; further: % of control where 0% means no effect; nearly all actives have a fitted effect of over 50% in size
KB-3-1 tox = kills parental KB-3-1 adenocarcinoma cells; KB-3-1 viability, CellTiter-Glo ATP luminescence, 72 h; Potency, µM (top dose mostly 46.1 µM), most hits filed as cytotoxic; 400,000 tested, 1.4% active; further: on the % scale 0 is the no-effect control and ±100 the full control effect; nearly all actives have a fitted effect of over 60% in size
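Cytotoxicity measured as CellTiter-Glo luminescence after 72 h at 37 C. Compound titrations were pinned onto drug-naive KB-3-1 parental adenocarcinoma cells grown in DMEM with 10% FBS, and normalized data fitted to concentration-response curves.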
Starred values were filed as active, the others as inactive; i = inactive; ? = inconclusive; / = not tested or not shown; [ ] = another dose, or the depositor's remark. In the library only some 7.9% were active in any assay of this set; here they are far more common. The call rests on the fitted dose curve; in most records, active means well fitted curve in the direction sought with a large enough effect; inconclusive means small, poorly fitted or top-dose-only effect, or another doubt; inactive means no such curve, though single readings can be large; an effect the other way counts as inactive or inconclusive. Potency means the concentration at half of the fitted maximal effect.

SMILES	HT1080 IDH1KD tx	SW480 rerep	HT1080NT lethal	KB-V1 MDR tox	MCF10A rereplic	KB-3-1 tox
O=C(NCC(F)(F)F)c1cc2c(c(-c3cccc(-c4ccccc4F)c3)n1)[C@@H](CCO)N(C(=O)CC1CC1)C2	21µM*	/	?	?	/	?
Cc1c(Cl)cccc1NC(=O)CNc1cccc(S(=O)(=O)N(C)C)c1	6%	1%	-3%	16µM*	-9%	i
Fc1ccc(N2CCN(c3ncnc4c3nnn4Cc3ccccc3Cl)CC2)cc1	10%	-2%[9.22 µM]	5%	i	?	?
CCn1c(O)c(N=N)c2ccccc21	0%	-7%	5%	i	-10%	i
Cc1ccc(CNC(=O)C2CCN(c3nn4cc(-c5ccc(F)cc5)nc4s3)CC2)cc1	/	/	/	i	/	i
Cc1ccc(S(=O)(=O)N2c3ccccc3-c3c(ssc3=S)C2(C)C)cc1	?	?	-3%	21µM*	?	?
O=C1Nc2cccc3c2N(CCC3)C2=C1CCC2	-14%	/	1%	i	/	i
CN1CCN(c2ccccc2NC(=O)c2ccc(-c3cccc([N+](=O)[O-])c3)o2)CC1	-18%	?	-16%	i	?	i
CCc1ccc(NC(=O)COC(=O)C2(c3ccc(Cl)cc3)CCCC2)cc1	-17%	?	-6%	18µM*	14%	?
CCn1c2ccccc2c2cc(NC(=O)c3cc(OC)c(OC)c(OC)c3)ccc21	1.5µM*	0.82µM*	0.82µM*	?	?	0.58µM*
COc1ccc(C2c3ccc4ccccc4c3Oc3ncn(CCN(C)C)c(=N)c32)cc1 (stereo not given)	?	?	?	?	21µM*	?
FC(F)(F)c1cc(-c2ccco2)nc(N2CCN(Cc3ccccc3)CC2)n1	-26%	3%	16%	i	13µM*	i
Cc1ccc(S(=O)(=O)NCc2ccc(C(=O)N3CCc4ccccc4C3)cc2)cc1	17%	11%	2%	4.6µM*	16%	i
Clc1ccc(OCc2nn3c(-c4ccncc4)nnc3s2)cc1	24%	-7%	2%	10µM*	12%	i
Fc1ccc(Sc2nc(-c3ccccc3)nnc2C(F)(F)F)cc1	23µM*	?	23µM*	i	3.7µM*	16µM*
NNC(=O)c1sc(-c2ccccc2)cc1N	-11%	9%	-4%	?	21µM*	i
CN(C)S(=O)(=O)c1cccc(NC(=O)CCNC(=O)Nc2ccccc2)c1	4%	-13%	3%	i	5%	i
COc1cccc(/C=C2\SC(=S)N(CCC(=O)N3CCCCC3CCO)C2=O)c1 (stereo not given)	-22%	18µM*	-3%	?	23µM*	?
CCC(C)(C)C1CCc2c(sc(N)c2C(N)=O)C1 (stereo not given)	-10%	1%	-3%	i	?	i
Cc1ccc(C(O)(C(=O)NNS(=O)(=O)c2ccc(C)cc2)c2ccc(C)cc2)cc1	1%	19%	-3%	?	30%	i
COc1ccc(OCc2cc(C(=O)N3CCOCC3)no2)c(Cl)c1	20%	-7%	11%	i	-2%	i
CC(=O)c1c(C)oc2ccc(N(C(C)=O)S(=O)(=O)c3ccc(Cl)c([N+](=O)[O-])c3)cc12	6.5µM*	?	?	?	1.8µM*	?
C=CCC[C@@H](Cc1ccc(F)cc1)C(=O)OC[C@@H](NC(=O)[C@@H](CC=C)CC(=O)N(CCO)Cc1ccccc1)c1ccccc1	?	25%	21µM*	?	?	?
COc1ccc(C(CCc2ccc(C)o2)NC(=O)Nc2ccc(OC)cc2OC)cc1 (stereo not given)	?	2%	4%	7.3µM*	-3%	i
Cc1cc(C)nc(SCC(=O)Nc2ccnc3ccccc23)n1	-13%	3%	1%	4.6µM*	-6%	3.7µM*
SMILES	HT1080 IDH1KD tx	SW480 rerep	HT1080NT lethal	KB-V1 MDR tox	MCF10A rereplic	KB-3-1 tox
N#Cc1nc(COc2ccc(-c3ccccc3)cc2)oc1N1CCC(C(N)=O)CC1	/	/	/	i	/	i
Cc1cccc(N=Nc2c(N)n[nH]c2-c2ccc(Cl)cc2)c1	?	12%	?	i	?	i
Cc1cc2nc(-c3ccc(SCc4ccccn4)nc3)[nH]c2cc1C	?	?	?	16µM*	?	i
Cc1cc(NC(=O)c2ccc(NC(=O)C3CC3)cc2)no1	1%	-6%	9%	i	0%	i
Cc1cccc(NC(=O)[C@H](Cc2ccccc2)NC(=O)[C@@H]2Cc3ccccc3CN2)c1	9%	-3%	23%	i	-2%	i
N#Cc1ccc(CSc2nnc(-c3ccccc3)n2Cc2ccco2)cc1	?	-1%	-9%	3.7µM*	?	i
COc1cccc(C(C)(O)c2nc(-c3cnc4ccccc4c3)cs2)c1 (stereo not given)	?	/	-20%	i	/	i
Cc1c(C)n(CCCN(C)C)c2ncnc(Nc3ccc(F)cc3)c12	-13%	-7%	-19%	i	?	i
Cc1cccn2c(=O)nc(SCC(=O)NC3CCCC3)nc12	1%	18µM*	2%	i	0%	i
O=C(C[C@H]1CC[C@H]2[C@@H](COC[C@@H](O)CN2Cc2cc(F)ccc2F)O1)NCc1ccc(Cl)cc1	-28%	/	-20%	?	/	i
Clc1cccc(Nc2c3c(nc4ncnn24)CCC3)c1	?	-3%	-2%	?	17%	i
Cc1ccc2[nH]c(=O)c(CN(CC3CCCO3)C(=S)NCc3ccco3)cc2c1 (stereo not given)	-3%	1%	0%	i	7%	i
CCC(=O)NC(c1ccccc1OC)c1ccc2cccnc2c1O (stereo not given)	0.5µM*	2%	0.79µM*	?	7%	10µM*
CCC1=Nc2cc(C(=O)NCc3ccccc3Cl)ccc2Sc2ccc(C)cc21	/	/	/	?	/	3.7µM*
CC(C)(c1ccccc1)c1ccc(OCC(O)CNC2CCN(Cc3ccccc3)CC2)cc1 (stereo not given)	2.9µM*	11%	3.3µM*	18µM*	?	?
COc1ccccc1NS(=O)(=O)c1ccc(NN=C2CCCC2)c([N+](=O)[O-])c1	-17%	-1%	5%	2.9µM*	11%	i
NC(=O)COC(=O)c1cc([N+](=O)[O-])ccc1NCCO	10%	-4%	5%	i	9%	i

Bioassay records from PubChem BioAssay.
